Test results taken from PubChem BioAssay AID1159580 (chemical genetic matrix, 2015).
Where “and” joins values, the source holds several entries; their conditions need not be identical. Equal entries are not always repeated. The whole screen tested about 5,500 compounds, of which about 2,000 (36%) were called active. Another 18% or so got no clear call; they are omitted. Cut-off read from the data, not from the text of the source: active = normalized growth mostly below about 0.91 (no sharp cut-off); inconclusive = no clear call, values can overlap the other calls; inactive = mostly above about 0.92. Some of the results follow.

Assay: chemical genetic growth profiling, strain panel (AID 1159580);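 note: tested at 20 µM; growth read once vehicle control cultures reached saturation at 30 °C; 1 = growth at the plate median or of vehicle wells; lower values mean less growth of the strain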
Settings: S. cerevisiae deletion strains, growth OD

Measured: normalized growth

NC(=O)c1ccc([N+](=O)[O-])cc1Cl
inactive: locus YAL013W, strain DEP1, active compounds read low 0.983 | locus YAL021C, strain ccr4, active compounds read low 0.97 | locus YAL026C, strain drs2, active compounds read low 0.968 | locus YAL030W, strain snc1, active compounds read low 0.997 | locus YBL061C, strain skt5, active compounds read low 0.983 | locus YBR009C, strain hhf1, active compounds read low 0.953 | locus YBR021W, strain FUR4, active compounds read low 1.02 | locus YBR023C, strain chs3, active compounds read low 0.985 | locus YBR171W, strain sec66, active compounds read low 0.981 | locus YBR229C, strain ROT2, active compounds read low 0.95 | locus YBR231C, strain swc5, active compounds read low 1.01 | locus YBR279W, strain paf1, active compounds read low 0.988 | locus YCL011C, strain gbp2, active compounds read low 0.929 | locus YCL016C, strain dcc1, active compounds read low 0.951 | locus YCL029C, strain bik1, active compounds read low 0.977 | locus YCL069W, strain vba3, active compounds read low 0.984 | locus YCR088W, strain abp1, active compounds read low 0.994 | locus YDL005C, strain med2, active compounds read low 0.985 | locus YDL035C, strain GPR1, active compounds read low 0.98 | locus YDL040C, strain nat1, active compounds read low 0.992 | locus YDL074C, strain BRE1, active compounds read low 0.956 | locus YDL101C, strain DUN1, active compounds read low 0.943 | locus YDL134C, strain PPH21, active compounds read low 0.982 | locus YDL185W, strain tfp1, active compounds read low 0.981 | locus YDL192W, strain arf1, active compounds read low 0.982 | locus YDR001C, strain nth1, active compounds read low 0.965 | locus YDR069C, strain doa4, active compounds read low 0.971 | locus YDR101C, strain arx1, active compounds read low 0.991 | locus YDR137W, strain rgp1, active compounds read low 0.929 | locus YDR150W, strain NUM1, active compounds read low 0.965 | locus YDR159W, strain sac3, active compounds read low 0.931 | locus YDR162C, strain NBP2, active compounds read low 0.945 | locus YDR195W, strain ref2 1.02 | locus YDR297W, strain sur2, active compounds read low 0.978 | locus YDR318W, strain mcm21, active compounds read low 0.995 | locus YDR334W, strain swr1, active compounds read low 0.979 | locus YDR335W, strain msn5, active compounds read low 0.981 | locus YDR388W, active compounds read low 0.984 | locus YDR392W, strain spt3, active compounds read low 0.942 | locus YDR502C, strain sam2, active compounds read low 0.973 | locus YEL003W, strain gim4, active compounds read low 1.01 | locus YEL037C, strain rad23, active compounds read low 0.983 | locus YEL061C, strain CIN8 (second series), active compounds read low 0.979 | locus YEL061C, strain CIN8, active compounds read low 0.976 | locus YER015W, strain faa2, active compounds read low 0.988 | locus YER016W, strain bim1, active compounds read low 0.969 | locus YER110C, active compounds read low 0.978 | locus YER111C, strain swi4, active compounds read low 0.988 | locus YER155C, strain BEM2 (second series), active compounds read low 1.05 | locus YER155C, strain BEM2, active compounds read low 0.984 | locus YER167W, strain BCK2, active compounds read low 0.978 | locus YFR010W, strain ubp6, active compounds read low 0.975 | locus YGL078C, strain dbp3, active compounds read low 0.965 | locus YGL086W, strain mad1, active compounds read low 0.998 | locus YGL167C, strain pmr1, active compounds read low 0.978 | locus YGL173C, strain kem1, active compounds read low 0.99 | locus YGL227W, strain vid30, active compounds read low 0.991 | locus YGL240W, strain doc1, active compounds read low 0.995 | locus YGL248W, strain PDE1, active compounds read low 0.973 | locus YGL253W, strain hxk2, active compounds read low 0.971 | locus YGR078C, strain PAC10, active compounds read low 0.979 | locus YGR135W, strain pre9, active compounds read low 0.971 | locus YGR229C, strain SMI1, active compounds read low 0.974 | locus YGR252W, strain gcn5, active compounds read low 1 | locus YHR013C, strain ard1, active compounds read low 0.936 | locus YHR027C, strain rpn1, active compounds read low 0.968 | locus YHR030C, strain SLT2, active compounds read low 0.985 and 0.977 | locus YHR079C, strain IRE1 (second series), active compounds read low 0.977 | locus YHR079C, strain IRE1, active compounds read low 0.974 | locus YHR094C, strain hxt1, active compounds read low 0.989 | locus YHR129C, strain ARP1, active compounds read low 0.997 | locus YHR142W, strain chs7, active compounds read low 0.982 | locus YHR200W, strain rpn10, active compounds read low 0.981 | locus YIL066C, strain RNR3, active compounds read low 0.976 | locus YIL073C, strain SPO22, active compounds read low 0.95 | locus YIL125W, strain kgd1, active compounds read low 0.989 | locus YIR030C, strain dcg1, active compounds read low 0.972 | locus YJL092W, strain hpr5, active compounds read low 0.988 | locus YJL095W, strain BCK1 (second series), active compounds read low 0.969 | locus YJL095W, strain BCK1, active compounds read low 0.995 and 0.957 | locus YJL115W, strain asf1, active compounds read low 0.986 | locus YJL129C, strain trk1, active compounds read low 1.02 | locus YJL134W, strain LCB3, active compounds read low 0.975 | locus YJL154C, strain vps35, active compounds read low 0.98 | locus YJL164C, strain tpk1, active compounds read low 0.933 | locus YJL166W, strain qcr8, active compounds read low 1.01 | locus YJL168C, strain set2, active compounds read low 0.982 | locus YJL187C, strain SWE1 (second series), active compounds read low 0.972 | locus YJR043C, strain POL32, active compounds read low 0.993 | locus YJR066W, strain TOR1, active compounds read low 0.944 | locus YJR075W, strain HOC1, active compounds read low 0.969
